Results taken from the supplement of paper PMC13380429.
Unmarked numbers belong to inactive results.

Tested on: Vero E6 infected with SARS-CoV-2
Test: inhibition of SARS-CoV-2 cytopathic effect; higher = more antiviral protection, active = above 15
Details: 48 h

| Structure (SMILES) | inhibition of SARS-CoV-2 cytopathic effect (1 nM) | inhibition of SARS-CoV-2 cytopathic effect (8.33 nM) | inhibition of SARS-CoV-2 cytopathic effect (100 nM) | inhibition of SARS-CoV-2 cytopathic effect (833.33 nM) | inhibition of SARS-CoV-2 cytopathic effect (10000 nM) |
| --- | --- | --- | --- | --- | --- |
| CC(C)OC(=O)[C@H](C)N[P@@](=O)(OC[C@H]1O[C@@H](n2ccc(=O)[nH]c2=O)[C@](C)(F)[C@@H]1O)Oc1ccccc1 | 2.14% | -0.76% | -2.61% | -0.19% | 0.32% |
| O=C1C=CC[C@@H]2[C@H]3CCCN4CCC[C@@H](CN12)[C@@H]34 [sophocarpine] | -8.47% | -10.7% | -12.4% | -12.3% | -13.3% |
| C[C@@H](O[C@H]1OCCN(Cc2nn(P(=O)(O)O)c(=O)[nH]2)[C@H]1c1ccc(F)cc1)c1cc(C(F)(F)F)cc(C(F)(F)F)c1 [fosaprepitant-dimeglumine] | -0.45% | 3.23% | 1% | -0.01% | -0.52% |
| Nc1ccc(C(=O)Nc2cccc(-c3nc(N4CCOCC4)c4oc5ncccc5c4n3)c2)cn1 | -0.93% | -2.3% | -2.43% | 0% | 20.4% (active) |
| O=C(O)c1ccc2[nH]cc(CCCCN3CC=C(c4ccccc4)CC3)c2c1 [carmoxirole] | 1.76% | 1.65% | -1.21% | 0.28% | 0.69% |
| CC[N+](CC)(CCCNC1=CC(=O)C(NCCC[N+](CC)(CC)Cc2ccccc2)=CC1=O)Cc1ccccc1 [benzoquinonium-dibromide] | -1.79% | 1.05% | -2.22% | 0.21% | -1.78% |
| C[N+]1(C)[C@@H]2C[C@@H](OC(=O)[C@H](CO)c3ccccc3)C[C@H]1[C@@H]1O[C@@H]12 [methscopolamine] | -1.29% | -0.27% | 1.56% | 0.62% | 1.83% |
| CC(C)c1cccc2c1OC(C(C)C)C(=S)N2CC(=O)O (stereo not given) | -0.74% | 3.31% | 1.03% | 1.02% | -0.31% |
| Cc1c(N)c(=O)n(-c2ccccc2)n1C [ampyrone] | -3.22% | -2.95% | -3.07% | -2.31% | -1.12% |
| CN1C(=O)COc2c(C(=O)NC3CN4CCC3CC4)cc(Cl)cc21 (stereo not given) [azasetron] | 1.97% | 1.89% | 0.9% | -0.56% | -0.16% |
| COc1cccc(-n2nc(C(=O)O)cc2-c2ccc(C3CCCCC3)c(Cl)c2)c1 | 0.77% | 1.66% | 2.64% | 1.95% | 6.19% |
| Cc1ccc(N(CC2=NCCN2)c2cccc(O)c2)cc1 [phentolamine] | -1.41% | 0.07% | -0.25% | 1.86% | -4.23% |
| CC(C)CN(C[C@@H](O)[C@H](Cc1ccccc1)NC(=O)O[C@H]1CO[C@H]2OCC[C@H]21)S(=O)(=O)c1ccc(N)cc1 [darunavir] | -2.41% | -2.86% | -0.7% | 0.44% | -1.15% |
| CN(C)c1ccc(C(=C2C=CC(=[N+](C)C)C=C2)c2ccc(N(C)C)cc2)cc1 [crystal-violet] | -0.43% | 1.49% | 0.27% | -11.4% | -22.8% |
| CC(=O)Nc1ncc([N+](=O)[O-])s1 [nithiamide] | -2.44% | -2.01% | -13.5% | -2.95% | -1.53% |
| CNCC(O)c1ccc(O)c(O)c1 (racemic) [DL-Adrenaline] | 1.39% | -1.53% | 1.56% | -2.05% | -1.47% |
| CN1CCC(=C2c3ccccc3Sc3ccccc32)CC1 [pimethixene] | 1.38% | 0.84% | -0.63% | -0.47% | -3.2% |
| O=C(O)Cc1ccc(OCCNC[C@H](O)c2ccccc2)cc1 | 2.57% | 3.11% | 0.37% | -0.56% | 1.01% |
| N#C[C@@H]1CCCN1C(=O)CNC12CC3CC(CC(O)(C3)C1)C2 [vildagliptin] | 0.17% | -0.28% | -0.35% | -0.2% | 1.3% |

| Structure (SMILES) | inhibition of SARS-CoV-2 cytopathic effect (1 nM) | inhibition of SARS-CoV-2 cytopathic effect (8.33 nM) | inhibition of SARS-CoV-2 cytopathic effect (100 nM) | inhibition of SARS-CoV-2 cytopathic effect (833.33 nM) | inhibition of SARS-CoV-2 cytopathic effect (10000 nM) |
| --- | --- | --- | --- | --- | --- |
| CO[C@H]1O[C@@H]2O[C@@]3(C)CC[C@H]4[C@H](C)CC[C@@H]([C@H]1C)[C@@]24OO3 [artemether] | 7.32% | 4.82% | 2.64% | -2.72% | 0.52% |
| CC(=O)[C@H]1CC[C@H]2[C@@H]3CC=C4C[C@@H](OC(=O)CCC(=O)O)CC[C@]4(C)[C@H]3CC[C@]12C [pregnenolone-succinate] | 5.34% | 3.1% | 3.45% | 5.79% | 5.05% |
| O[C@@H](COc1cccc2ncccc12)CN1CCN([C@@H]2c3ccccc3[C@@H]3[C@H](c4ccccc42)C3(F)F)CC1 [zosuquidar] | -0.36% | 1.65% | 0.11% | 0.85% | -3.28% |
| O=C(CNC(=O)c1ccc(Cl)cc1)NO [benurestat] | -3.63% | -2.49% | -1.54% | -0.58% | 0.4% |
| COc1ccc(CCC(=O)Nc2nc3ccc(Cl)cc3s2)cc1OC | -2.56% | -3.14% | -2.66% | 0.12% | 0.38% |
| Cc1cccc(NC(=O)CN2CCC(c3ccccn3)CC2)c1 | 1.23% | 1.06% | -0.12% | 0% | 3.09% |
| C=C1/C(=C\C=C2/CCC[C@]3(C)[C@@H]([C@H](C)/C=C/C=C/C(O)(CC)CC)CC[C@@H]23)C[C@@H](O)C[C@@H]1O [seocalcitol] | -3.06% | -2.2% | -0.09% | 1.95% | 1.01% |
| CC(C)(CO)c1cc2cc(NC(=O)C3(c4ccc5c(c4)OC(F)(F)O5)CC3)c(F)cc2n1C[C@@H](O)CO [tezacaftor] | 0.35% | 0.97% | -1.35% | 1.62% | 0.29% |
| Nc1ccn([C@@H]2O[C@H](CO)[C@@H](O)C2(F)F)c(=O)n1 [gemcitabine] | 1.67% | 2.4% | -0.88% | -3.94% | 3.81% |
| O=C(c1c(F)ccc(NS(=O)(=O)N2CC[C@@H](F)C2)c1F)c1c[nH]c2ncc(-c3cnc(C4CC4)nc3)cc12 | 3.26% | -1.73% | -2.71% | -1.89% | -5.07% |
| CS(=O)(=O)c1ccc([C@@H](CC2CCCC2)C(=O)Nc2nccs2)cc1 | -0.6% | -1.12% | 1.31% | 1.71% | 1.96% |
| NCC1OC(C23CC4CC(CC(C4)C2)C3)Cc2c1ccc(O)c2O (stereo not given) | 0.67% | 0.56% | 2.31% | 1.57% | -6.39% |
| NS(=O)(=O)NCc1csc2ccccc12 | 3.48% | -0.74% | -0.43% | 3.95% | 2.4% |
| Nc1nc(N)c(N=O)c(OCC2CCCCC2)n1 | -3.27% | 3.73% | 1.88% | 5.81% | 18.5% (active) |
| CCc1[nH]c(=O)[nH]c1C(=O)c1ccncc1 [piroximone] | -0.93% | 5% | 3.91% | 3.62% | -1.11% |
| O=C(O)C1=CCCN(CCON=C(c2ccccc2)c2ccccc2)C1 | -1.65% | 0.36% | 0.96% | 0.86% | 2.06% |
| CN[C@H](CC(C)C)C(=O)N[C@H]1C(=O)N[C@@H](CC(N)=O)C(=O)N[C@H]2C(=O)N[C@H]3C(=O)N[C@H](C(=O)N[C@H](C(=O)O)c4cc(O)cc(O)c4-c4cc3ccc4O)[C@H](O[C@H]3C[C@](C)(N)[C@@H](O)[C@H](C)O3)c3ccc(c(Cl)c3)Oc3cc2cc(c3O[C@@H]2O[C@H](CO)[C@@H](O)[C@H](O)[C@H]2O[C@H]2C[C@](C)(NCc3ccc(-c4ccc(Cl)cc4)cc3)[C@@H](O)[C@H](C)O2)Oc2ccc(cc2Cl)[C@H]1O [oritavancin] | 2.97% | 3.58% | -0.56% | 0.82% | 0.93% |
| CCN(CC)CCOCCOC(=O)C(CC)(CC)c1ccccc1 [oxelaidin] | -3.54% | 0.15% | 0.38% | -0.56% | 0.38% |
